Reference: the supplement of paper PMC10849652
Of roughly 7,900 targets only a part is listed; those with a hit were picked by preference. About 0.6% of all pairs of compound and target were hits. A number with no mark means an inactive call.

What was measured:
Test in all cases: log2 fold change, soluble protein after heating vs DMSO (PISA); higher = thermal stabilisation; K562 cells, 10 uM, 30 min; active = over 0.2 and 3.5 SD of the protein, either way, in both replicates (recomputed)
[1] = compound: CC1=C(C=C(C=C1)NC(=O)C2=CC(=CC=C2)C(C)(C)C#N)NC3=CC4=C(C=C3)N=CN(C4=O)C
Method in brief: (§1)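 K562 cells at 2×10^6 cells/mL were treated for 30 min with 10 μM compound, and aliquots were heated for 3 min over 48°C-58°C before pooling. Extraction used PBS with 0.5% NP-40 at 4°C, and soluble protein was the supernatant after 21,000xg for 90 min, measured by TMTpro 16plex LC-MS/MS with channel sums equalised. Thermal stability values, relative to control samples and from duplicates, are log2 fold changes.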

[2] = compound: CC1=C(C=C(C=C1)NC(=O)C2=CC(=CC=C2)N(C)C)NC(=O)C3=CC=C(C=C3)O
Method in brief: as §1

[3] = compound: CC1=CC=C(C=C1)SC2=C3C=C(SC3=CN=C2)C(=O)N
Method in brief: as §1

[4] = compound: CC1=NC(=CC=C1)C2=C(N=C(N2)C(C)(C)C)C3=CC4=NC=CN=C4C=C3
Method in brief: as §1

Nexturastat A = compound: CCCCN(Cc1ccc(C(=O)NO)cc1)C(=O)Nc1ccccc1 [Nexturastat A]
Method in brief: as §1

vemurafenib = compound: CCCS(=O)(=O)Nc1ccc(F)c(C(=O)c2c[nH]c3ncc(-c4ccc(Cl)cc4)cc23)c1F [vemurafenib]
Method in brief: as §1

[5] = compound: CCCS(=O)(=O)Nc1ccc(F)c(C(=O)c2c[nH]c3ncc(Cl)cc23)c1F
Method in brief: as §1

[6] = compound: CCCc1cc(C)[nH]c(=O)c1CNC(=O)c1cc(-c2ccnc(N3CCN(C)CC3)c2)cc2c1cnn2C(C)C
Method in brief: as §1

givinostat = compound: CCN(CC)Cc1ccc2cc(COC(=O)Nc3ccc(C(=O)NO)cc3)ccc2c1 [givinostat]
Method in brief: as §1

barasertib = compound: CCN(CCCOc1ccc2c(Nc3cc(CC(=O)Nc4cccc(F)c4)[nH]n3)ncnc2c1)CCOP(=O)(O)O [barasertib]
Method in brief: as §1

[7] = compound: CC[C@@H]1C(=O)N(C)c2cnc(Nc3ccc(C(=O)NC4CCN(C)CC4)cc3OC)nc2N1C1CCCC1
Method in brief: as §1

volasertib = compound: CC[C@@H]1C(=O)N(C)c2cnc(Nc3ccc(C(=O)N[C@H]4CC[C@H](N5CCN(CC6CC6)CC5)CC4)cc3OC)nc2N1C(C)C [volasertib]
Method in brief: as §1

[8] = compound: CC[C@H](C)N1C=C(C2=C(C=C(C=C21)C3=CN=C(C=C3)N4CCNCC4)C(=O)NCC5=C(C=C(NC5=O)C)C)C
Method in brief: as §1

epoxomicin = compound: CC[C@H](C)[C@@H](C(=O)N[C@@H]([C@@H](C)O)C(=O)N[C@@H](CC(C)C)C(=O)[C@]1(CO1)C)NC(=O)[C@H]([C@@H](C)CC)N(C)C(=O)C [epoxomicin]
Method in brief: as §1

[9] = compound: CCn1c(C(=O)N(C2CC2)C2CC2)cc2c3c(ncn3C)c(Nc3cc(C)n(C)n3)nc21
Method in brief: as §1

[10] = compound: CCn1cc(-c2ccnc3[nH]c(-c4cccc(CN(C)C)c4)cc23)c(-c2ccc(NC(=O)N(C)C)cc2)n1
Method in brief: as §1

[11] = compound: CN(C)CC(=O)Nc1ccc2[nH]c(=O)c3ccccc3c2c1
Method in brief: as §1

rosiglitazone = compound: CN(CCOC1=CC=C(C=C1)C[C@H]2C(=O)NC(=O)S2)C3=CC=CC=N3 (racemic) [rosiglitazone]
Method in brief: as §1

[12] = compound: CN1C2=C(C3=C1C(=O)N(N=C3)CC4=CC(=CC=C4)N)SC(=C2)S(=O)C
Method in brief: as §1

[13] = compound: CN1CCC(CNc2ccc3ncc(-c4cccc(OC(F)(F)F)c4)n3n2)CC1
Method in brief: as §1

Sequence of UniProt Q9UL33 (Q9UL33 whole entry, looked up): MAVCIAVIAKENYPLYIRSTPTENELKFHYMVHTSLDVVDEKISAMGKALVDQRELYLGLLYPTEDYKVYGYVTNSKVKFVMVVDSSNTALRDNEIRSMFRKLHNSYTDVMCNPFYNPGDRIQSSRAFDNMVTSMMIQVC
Sequence of UniProt Q86WV6 (Q86WV6 whole entry, looked up): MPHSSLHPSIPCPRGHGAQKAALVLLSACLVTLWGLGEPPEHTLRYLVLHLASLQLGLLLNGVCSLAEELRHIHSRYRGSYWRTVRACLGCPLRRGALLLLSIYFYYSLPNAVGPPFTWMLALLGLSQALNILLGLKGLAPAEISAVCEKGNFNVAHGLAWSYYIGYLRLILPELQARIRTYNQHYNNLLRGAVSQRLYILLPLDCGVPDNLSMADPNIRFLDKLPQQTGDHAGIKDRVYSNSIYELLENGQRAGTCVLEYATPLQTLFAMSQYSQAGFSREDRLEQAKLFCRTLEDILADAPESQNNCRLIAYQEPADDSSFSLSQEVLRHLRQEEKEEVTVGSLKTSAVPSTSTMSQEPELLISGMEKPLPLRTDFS
Sequence of UniProt P12270 (P12270 whole entry, looked up): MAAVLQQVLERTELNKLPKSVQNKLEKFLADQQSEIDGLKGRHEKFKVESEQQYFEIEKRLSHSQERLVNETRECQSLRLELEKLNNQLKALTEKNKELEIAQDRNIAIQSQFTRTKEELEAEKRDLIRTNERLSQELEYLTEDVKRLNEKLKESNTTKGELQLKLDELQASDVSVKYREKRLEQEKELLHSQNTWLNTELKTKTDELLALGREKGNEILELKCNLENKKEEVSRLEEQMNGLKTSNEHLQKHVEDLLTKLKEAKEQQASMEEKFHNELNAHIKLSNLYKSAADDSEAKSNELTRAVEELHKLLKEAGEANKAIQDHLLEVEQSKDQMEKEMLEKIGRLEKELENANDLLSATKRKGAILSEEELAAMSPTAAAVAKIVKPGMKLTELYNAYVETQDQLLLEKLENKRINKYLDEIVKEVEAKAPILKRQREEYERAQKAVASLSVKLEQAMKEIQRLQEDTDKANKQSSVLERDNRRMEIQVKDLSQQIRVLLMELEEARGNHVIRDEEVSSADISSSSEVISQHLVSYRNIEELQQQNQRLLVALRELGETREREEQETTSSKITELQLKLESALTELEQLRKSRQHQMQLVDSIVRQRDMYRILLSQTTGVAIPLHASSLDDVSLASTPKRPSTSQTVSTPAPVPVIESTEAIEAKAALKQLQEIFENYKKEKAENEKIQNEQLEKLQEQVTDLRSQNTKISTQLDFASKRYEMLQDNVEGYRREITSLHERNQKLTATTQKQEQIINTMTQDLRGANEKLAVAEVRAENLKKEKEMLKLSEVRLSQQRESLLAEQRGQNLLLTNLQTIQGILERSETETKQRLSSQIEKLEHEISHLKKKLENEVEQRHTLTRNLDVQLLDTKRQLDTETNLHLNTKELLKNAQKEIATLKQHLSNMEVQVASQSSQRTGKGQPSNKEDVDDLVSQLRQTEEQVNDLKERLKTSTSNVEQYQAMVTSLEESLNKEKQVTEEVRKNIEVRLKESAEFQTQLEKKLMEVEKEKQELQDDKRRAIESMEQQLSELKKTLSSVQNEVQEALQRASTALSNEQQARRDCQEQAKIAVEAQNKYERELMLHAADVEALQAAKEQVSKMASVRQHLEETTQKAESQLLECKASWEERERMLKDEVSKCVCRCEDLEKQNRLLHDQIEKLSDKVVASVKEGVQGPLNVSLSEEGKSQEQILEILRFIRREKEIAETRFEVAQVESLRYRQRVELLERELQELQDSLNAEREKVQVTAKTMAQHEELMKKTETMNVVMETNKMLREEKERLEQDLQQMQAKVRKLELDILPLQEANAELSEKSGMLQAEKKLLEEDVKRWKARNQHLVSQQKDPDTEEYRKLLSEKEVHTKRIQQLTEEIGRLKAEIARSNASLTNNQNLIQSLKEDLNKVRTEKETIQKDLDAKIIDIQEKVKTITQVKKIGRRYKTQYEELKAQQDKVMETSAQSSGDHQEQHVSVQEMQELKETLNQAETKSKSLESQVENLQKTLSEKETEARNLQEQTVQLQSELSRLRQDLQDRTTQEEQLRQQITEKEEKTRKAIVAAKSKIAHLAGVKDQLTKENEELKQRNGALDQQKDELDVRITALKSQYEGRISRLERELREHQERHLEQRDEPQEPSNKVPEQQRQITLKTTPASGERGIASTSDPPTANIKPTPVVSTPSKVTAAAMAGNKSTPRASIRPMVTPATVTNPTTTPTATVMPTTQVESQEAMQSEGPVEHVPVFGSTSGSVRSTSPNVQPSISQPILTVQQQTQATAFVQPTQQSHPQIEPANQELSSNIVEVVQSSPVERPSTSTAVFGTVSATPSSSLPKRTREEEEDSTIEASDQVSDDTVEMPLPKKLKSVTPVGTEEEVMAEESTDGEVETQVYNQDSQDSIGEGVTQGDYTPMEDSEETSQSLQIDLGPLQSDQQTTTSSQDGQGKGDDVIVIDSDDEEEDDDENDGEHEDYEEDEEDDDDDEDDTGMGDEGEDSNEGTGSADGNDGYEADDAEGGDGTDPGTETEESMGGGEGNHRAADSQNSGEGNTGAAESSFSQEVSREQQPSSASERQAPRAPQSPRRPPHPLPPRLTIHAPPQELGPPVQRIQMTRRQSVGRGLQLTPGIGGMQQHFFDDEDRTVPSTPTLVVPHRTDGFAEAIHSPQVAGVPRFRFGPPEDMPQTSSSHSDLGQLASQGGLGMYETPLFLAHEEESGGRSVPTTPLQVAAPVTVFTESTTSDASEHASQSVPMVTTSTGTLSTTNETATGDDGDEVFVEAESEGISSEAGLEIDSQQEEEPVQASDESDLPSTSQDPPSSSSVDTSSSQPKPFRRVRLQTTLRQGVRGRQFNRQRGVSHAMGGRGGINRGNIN
Sequence of UniProt Q96AJ9 (Q96AJ9 whole entry, looked up): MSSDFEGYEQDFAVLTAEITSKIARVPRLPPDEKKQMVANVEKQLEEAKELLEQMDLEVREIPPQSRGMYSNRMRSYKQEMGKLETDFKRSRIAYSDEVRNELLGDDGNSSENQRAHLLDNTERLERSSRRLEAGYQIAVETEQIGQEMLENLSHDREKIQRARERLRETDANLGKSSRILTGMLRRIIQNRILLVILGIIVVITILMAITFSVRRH
Sequence of UniProt Q6ZXV5 (Q6ZXV5 whole entry, looked up): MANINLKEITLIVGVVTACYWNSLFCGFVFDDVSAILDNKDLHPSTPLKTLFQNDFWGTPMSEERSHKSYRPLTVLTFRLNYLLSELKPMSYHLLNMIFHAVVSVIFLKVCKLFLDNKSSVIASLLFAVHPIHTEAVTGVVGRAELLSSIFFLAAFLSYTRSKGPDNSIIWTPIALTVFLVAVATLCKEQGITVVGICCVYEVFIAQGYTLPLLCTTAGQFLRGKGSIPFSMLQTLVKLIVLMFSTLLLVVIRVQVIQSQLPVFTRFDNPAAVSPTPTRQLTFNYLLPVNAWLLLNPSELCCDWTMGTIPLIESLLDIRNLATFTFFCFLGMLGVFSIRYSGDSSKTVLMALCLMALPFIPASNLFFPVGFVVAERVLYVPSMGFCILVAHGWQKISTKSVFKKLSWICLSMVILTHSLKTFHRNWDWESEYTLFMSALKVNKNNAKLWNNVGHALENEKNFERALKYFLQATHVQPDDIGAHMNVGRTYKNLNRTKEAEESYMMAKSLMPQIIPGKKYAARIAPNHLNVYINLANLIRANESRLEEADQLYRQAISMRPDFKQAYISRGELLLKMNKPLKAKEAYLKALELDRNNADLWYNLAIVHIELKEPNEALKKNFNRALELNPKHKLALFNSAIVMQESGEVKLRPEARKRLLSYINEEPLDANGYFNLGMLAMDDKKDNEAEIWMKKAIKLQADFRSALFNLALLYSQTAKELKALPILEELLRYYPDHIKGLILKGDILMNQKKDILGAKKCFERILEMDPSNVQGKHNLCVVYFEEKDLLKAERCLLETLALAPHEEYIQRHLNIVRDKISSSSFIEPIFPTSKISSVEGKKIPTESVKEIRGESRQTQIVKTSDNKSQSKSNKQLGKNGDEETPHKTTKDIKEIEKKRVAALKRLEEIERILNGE
Sequence of UniProt Q9UK41 (Q9UK41 whole entry, looked up): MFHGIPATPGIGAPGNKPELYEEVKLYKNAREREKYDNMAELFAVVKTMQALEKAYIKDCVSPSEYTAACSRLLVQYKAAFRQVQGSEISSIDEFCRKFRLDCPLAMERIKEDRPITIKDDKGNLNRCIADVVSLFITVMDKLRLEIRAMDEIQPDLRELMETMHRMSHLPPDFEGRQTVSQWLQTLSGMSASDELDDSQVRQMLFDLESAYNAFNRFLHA
Sequence of UniProt Q6NUQ4 (Q6NUQ4 whole entry, looked up): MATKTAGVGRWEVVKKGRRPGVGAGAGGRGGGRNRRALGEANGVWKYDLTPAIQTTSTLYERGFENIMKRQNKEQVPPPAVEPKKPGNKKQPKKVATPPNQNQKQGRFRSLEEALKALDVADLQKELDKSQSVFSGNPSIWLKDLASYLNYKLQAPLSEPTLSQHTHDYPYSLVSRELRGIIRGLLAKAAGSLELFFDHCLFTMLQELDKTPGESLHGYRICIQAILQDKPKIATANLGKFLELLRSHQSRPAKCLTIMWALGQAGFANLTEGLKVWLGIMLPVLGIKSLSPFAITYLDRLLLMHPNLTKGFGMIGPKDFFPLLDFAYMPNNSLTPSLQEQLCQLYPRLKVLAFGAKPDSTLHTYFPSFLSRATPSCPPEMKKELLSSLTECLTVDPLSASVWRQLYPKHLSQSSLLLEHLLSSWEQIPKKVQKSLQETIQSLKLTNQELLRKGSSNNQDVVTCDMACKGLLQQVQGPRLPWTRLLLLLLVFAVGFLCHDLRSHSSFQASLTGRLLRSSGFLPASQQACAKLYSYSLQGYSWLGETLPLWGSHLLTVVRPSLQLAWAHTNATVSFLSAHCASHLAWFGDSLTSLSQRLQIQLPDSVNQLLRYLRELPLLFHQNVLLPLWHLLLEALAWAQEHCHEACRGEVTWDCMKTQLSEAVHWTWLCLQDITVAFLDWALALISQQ

Row | Target | log2 fold change [1] | log2 fold change [2] | log2 fold change [3] | log2 fold change [4] | log2 fold change (Nexturastat A) | log2 fold change (vemurafenib) | log2 fold change [5] | log2 fold change [6] | log2 fold change (givinostat) | log2 fold change (barasertib) | log2 fold change [7] | log2 fold change (volasertib) | log2 fold change [8] | log2 fold change (epoxomicin) | log2 fold change [9] | log2 fold change [10] | log2 fold change [11] | log2 fold change (rosiglitazone) | log2 fold change [12] | log2 fold change [13]
1 | WASHC5 (UniProt Q12768) | -0.011 | -0.011 | 0 | -0.006 | 0.052 | 0.004 | 0.004 | 0.065 | 0.085 | 0.077 | -0.109 | -0.268 | 0.09 | 0.049 | -0.061 | 0.035 | 0.045 | 0.008 | -0.006 | -0.114
2 | USP7 (UniProt Q93009) | 0.054 | -0.046 | 0.007 | 0.012 | 0.015 | 0.036 | 0.068 | 0 | 0.083 | 0.073 | -0.045 | -0.215 | 0.101 | 0.02 | -0.12 | -0.164 | 0.097 | 0.116 | -0.005 | -0.351 (active)
3 | WDHD1 (UniProt O75717) | 0.057 | -0.043 | 0.013 | 0.072 | -0.053 | 0.066 | 0.095 | 0.022 | 0.053 | 0.055 | -0.209 | -0.458 (active) | 0.079 | 0.071 | -0.018 | -0.033 | 0.051 | 0.072 | -0.063 | -0.118
4 | TPR (UniProt P12270) | -0.001 | 0.023 | -0.069 | -0.047 | -0.048 | 0.031 | 0.012 | 0.003 | -0.08 | 0 | 0.095 | -0.034 | -0.018 | 0 | 0.055 | 0.067 | -0.03 | -0.02 | -0.005 | 0.297 (active)
5 | TNPO2 (UniProt O14787) | 0.052 | -0.01 | 0.073 | 0.015 | 0.021 | 0.061 | 0.11 | 0.007 | 0.083 | 0.054 | -0.176 | -0.36 (active) | 0.106 | 0.029 | -0.031 | -0.027 | 0.111 | 0.068 | 0.016 | 0.06
6 | UBA1 (UniProt P22314) | 0.039 | -0.054 | 0.048 | 0.006 | -0.066 | 0.084 | 0.089 | 0.058 | 0.074 | 0.138 | -0.236 | -0.543 (active) | 0.133 | 0.044 | -0.098 | -0.008 | 0.115 | 0.132 | 0.023 | -0.02
7 | TRIM28 (UniProt Q13263) | 0.013 | -0.049 | 0.013 | 0.041 | -0.059 | 0.078 | 0.075 | 0.012 | 0.039 | 0.04 | -0.097 | -0.222 (active) | 0.052 | 0.077 | -0.004 | 0 | 0.047 | 0.029 | -0.033 | -0.033
8 | TMTC3 (UniProt Q6ZXV5) | -0.05 | -0.009 | 0.019 | 0.007 | 0.067 | -0.052 | 0.013 | -0.013 | -0.032 | 0.032 | -0.074 | -0.118 | 0.023 | 0.001 | 0.001 | 0.038 | -0.045 | 0.03 | -0.014 | -0.034
9 | VTI1A (UniProt Q96AJ9) | -0.039 | 0.015 | 0.011 | 0.095 | -0.023 | -0.014 | -0.035 | 0.052 | -0.013 | -0.009 | 0.051 | -0.002 | -0.026 | 0.006 | 0.039 | 0.068 | 0.028 | -0.017 | 0.01 | -0.219 (active)
10 | TNPO3 (UniProt Q9Y5L0) | 0.028 | 0.004 | 0.057 | 0.003 | -0.036 | 0.069 | 0.08 | 0.003 | 0.029 | 0.019 | -0.182 | -0.406 (active) | 0.039 | 0.041 | 0.002 | -0.075 | 0.041 | 0.046 | -0.036 | -0.128
11 | WDR11 (UniProt Q9BZH6) | -0.004 | 0.057 | -0.008 | -0.016 | -0.097 | -0.089 | -0.084 | -0.105 | 0.035 | 0.034 | 0.079 | 0.031 | -0.183 | 0 | 0.062 | 0.089 | -0.061 | 0.08 | 0.009 | -0.131
12 | TMEM214 (UniProt Q6NUQ4) | -0.038 | -0.054 | 0.023 | 0.007 | 0.062 | 0.046 | 0.065 | 0 | 0.021 | -0.03 | -0.023 | -0.246 (active) | 0.075 | 0.032 | -0.056 | -0.023 | 0.008 | 0.046 | 0.004 | 0.148
13 | TMEM189-UBE2V1 (UniProt I3L0A0) | -0.067 | 0.017 | 0.006 | -0.003 | -0.042 | -0.005 | -0.056 | -0.182 | 0.024 | -0.054 | 0.054 | 0.056 | -0.137 | -0.023 | -0.003 | 0.048 | 0 | 0.04 | -0.035 | -0.009
14 | TRAPPC2L (UniProt Q9UL33) | 0 | -0.135 | 0.133 | 0.045 | 0.003 | 0.076 | 0.11 | 0.055 | -0.123 | 0.05 | -0.109 | -0.065 | 0.008 | 0.06 | -0.076 | -0.042 | 0.128 | 0.053 | 0.007 | 0.001
15 | VPS28 (UniProt Q9UK41) | 0.029 | -0.044 | 0.055 | 0.004 | -0.018 | 0.041 | -0.008 | -0.074 | -0.024 | 0.061 | -0.057 | -0.3 (active) | 0.032 | 0.09 | 0.001 | -0.048 | 0.011 | 0.102 | -0.038 | -0.139
16 | TMEM173 (UniProt Q86WV6) | -0.037 | -0.01 | -0.043 | -0.008 | -0.212 | 0.056 | -0.043 | -0.008 | -0.076 | 0.055 | 0.219 | 0.156 | 0.086 | 0.026 | 0.021 | -0.017 | 0.032 | 0.044 | -0.049 | 0.293 (active)
